Reference: ChEMBL document CHEMBL3988442, “University of Dundee, Small-Polar-MMV Screening Library” (2021)
The whole screen tested about 48,000 compounds, of which about 13,000 (27%) showed an effect of 50% or more. Some of the results follow.

system: Wolbachia pipientis; assay: Anti-Wolbachia Cell-Based Screen; assay type: functional; set-up: scale not given: in the data most compounds retested in dose-response had high values; conditions: 5 µM

SMILES | Percent Effect [%]
COc1ccc(C)cc1-c1csc(Cn2ccc(=O)[nH]c2=O)n1 | -13.88
COc1cc(C(=O)N(Cc2cnn(C)c2)C(C)C)ccc1OCC(N)=O | 4.705
CC(C)(CNC(=O)Nc1cccc(-c2nccs2)c1)C(N)=O | 2.635
CCc1cc(C(=O)N2CCC3(CCCN(CCOC)C3=O)C2)cs1 (centres undefined) | -4.642
CCOCc1ncn2c1CN(S(=O)(=O)c1ccc(C)cc1)CC2 | 1.086
COc1ccc(CNC(=O)N2CCN(CC(O)C3CC3)CC2)cc1.Cl (centres undefined) | 99.74
NCc1cn(CC2CCCN(C(=O)NCCc3ccc(F)cc3)C2)nn1 (centres undefined) | -14.7
Cc1ccccc1CN(CCN(C)C)C(=O)c1ccc2nccn2c1 | -23.59
Cc1cc(C)n(CC2CN(CC(=O)NC3CCCC3)CCO2)n1 (centres undefined) | -2.568
CN(C)Cc1nc2c(o1)CN(C(=O)NCc1cccc(F)c1)C2.O=C(O)C(F)(F)F | -9.503
Cn1nnn(-c2ccc(NS(=O)(=O)c3ccc(F)c(Cl)c3)cc2)c1=O | -5.508
Cc1ccccc1-c1cncc(C2CCN(C(=O)CN(C)C)CC2)n1 | -14.47
Cc1ccc(-n2ccc3nc(N4CCCC4)ncc3c2=O)cc1C | -4.635
O=C(C1CCOC1)N1CCN(Cc2cccnc2)c2ncccc2C1 (centres undefined) | 79.91
O=c1[nH]c2c(c(=O)n1C1CCCCC1)CCC2Nc1ccccc1Cl (centres undefined) | 4.437
COc1ccc(C(=O)NCCCC2(C3OCCO3)CCOCC2)cc1 | 0.9631
CCC(C)Oc1ccc(CNCCNS(C)(=O)=O)cc1Cl (centres undefined) | 97.61

SMILES | Percent Effect [%]
CN1CC(c2ccccc2)CC12CCN(C(=O)c1cccnc1)CC2 (centres undefined) | -3.135
Cc1ccc(CCNC(=O)c2cccnc2)o1 | -1.027
Cc1nc2c(c(C)c1CC(=O)Nc1ccc(Cl)cc1)c(=O)[nH]n2C | -4.982
CCN1CCc2[nH]cnc2C12CCN(c1ccc(Cl)c(C(=O)O)n1)CC2 | -7.204
Cc1ccc(-c2ccc(C3CNCCO3)nc2)cc1.Cl (centres undefined) | 114.4
CCc1nnc2n1CCN(Cc1csc(NC(C)=O)n1)C2 | 125.2
COc1cccc(CN(C)C(=O)c2csc(-c3nnc[nH]3)n2)c1 | 94.98
Cc1cccc(CN2CCc3ncnc(N4CCOCC4)c3CC2)n1.O=C(O)C(F)(F)F | -7.957
CC(C)NC(=O)Nc1ccc(CNCc2ccc(OC(F)F)cc2)cc1 | 126.1
Cc1cccc(CN2CCC3(CC2)NC(=O)CC3c2ccccc2)n1.O=C(O)C(F)(F)F (centres undefined) | 109.2
CCOc1ccc(C(=O)N(CCOC)Cc2c(C)nn(CC)c2C)o1 | -1.11
O=C(CNc1cc(Br)ccc1Br)NC1CCS(=O)(=O)C1 (centres undefined) | -18.44
COc1cccc2c1CCN(C(=O)NCc1nnc3ccccn13)C2 | -4.622
O=C1CN(C(=O)C2CCCCC2)CC(O)CN1Cc1ccc(Cl)cc1 (centres undefined) | 110.4
Cn1ccnc1CN1CCC2(CC1)COC2.O=C(O)C(F)(F)F | 97.83
Cn1nc(-c2ccc(F)cc2)cc1C(=O)NCCn1ccnc1 | 186.2
CSc1[nH]nc(NC(=O)c2cccs2)c1C#N | 125.8
